Source: PubChem (several laboratories)
An excerpt weighted towards active compounds, which were near 2.4% of everything screened.
TMEM16A inh: inhibitors of mouse TMEM16A calcium-activated chloride channel | Q8BHY3 | HEK293 TMEM16A/YFP iodide influx fluorescence, ionomycin | actives 1.2% (n = 310,000) | AID 588511 | normalized B-score (activity score, 25-100; higher = stronger inhibition) at 10 µM;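 active = ratio plate-corrected score three or more library SD toward inhibition, starting fluorescence score within five deviations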;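 note: score derived from kinetic fluorescence span divided by baseline fluorescence per well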
m5-HT2A agonist: activates the mouse 5-HT2A serotonin receptor | actives 0.66% (n = 360,000) | activation, % at 7.6 µM | CHO-K1 mHTR2A beta-arrestin complementation, luminescence; percent of 30 µM serotonin response | P35363;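 active = activation above a run cutoff, the mean activation of all tested compounds plus 3 SD, cut at about 14% in these data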
TLR4-MyD88 BLA: blocks binding of human TLR4 to MyD88; actives 0.18% (n = 200,000); O00206+Q99836; inhibition, % at 8.4 µM; HeLa CL3-4 TLR4/MyD88 BLA complementation, FRET ratio; AID 861; in the data active = inhibition above about 25%
TLR9-MyD88 block: blocks human TLR9 binding to MyD88; Q9NR96+Q99836; CHO BLA complementation TLR9-MyD88, CCF4 FRET ratio; inhibition, % at 4.98 µM; actives 0.21% (n = 340,000);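 active = inhibition above the mean over all tested compounds plus 3 SD, cut at about 21% in these data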
ANO1 activ: activators or potentiators of mouse TMEM16A chloride channel | HEK293 TMEM16A/YFP-H148Q/I152L, iodide quench fluorescence; hits give low values | B-score at 10 µM | actives 0.3% (n = 340,000) | AID 623877;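 active = fluorescence-ratio B-score plate-corrected deviation score at least 3 library SD below zero, with starting fluorescence score within 5 deviations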;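 note: channel opened by trigger with iodide after compound preincubation; score built on the fluorescence ratio of max minus min over baseline; more negative score means more quench and so TMEM16A activation or potentiation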
NOD2 RIPK2 PPI: blocks binding of human NOD2 to RIPK2; CHO BLA complementation NOD2-RIPK2, CCF4 ratio; inhibition, % at 4.98 µM; actives 0.38% (n = 360,000); AID 624267; in the data active = inhibition above about 21%
TMEM16A reconf: reconfirmed blocker of mouse TMEM16A calcium-activated chloride channel; shares compounds with TMEM16A inh; HEK293 TMEM16A/YFP-H148Q, iodide quench fluorescence; ionomycin added to raise cell calcium; inhibition, % at 10 µM; actives 39% (n = 2,300); AID 652189;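 active = mean duplicate percent inhibition, scaled so buffer wells are 0 and the reference blocker 100, over three buffer SD above buffer mean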
TMEM16A Ca cntr: alters calcium mobilization in TMEM16A HEK293 cells, counter-screen; shares compounds with TMEM16A inh; TMEM16A/YFP HEK293, Fluo4 calcium mobilization; calcium response (% of ionomycin), % at 10 µM; actives 2% (n = 2,300); AID 652231;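 active = duplicate-averaged calcium signal over 20% of the ionomycin maximum, relative to buffer baseline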;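 note: each well's signal is peak minus trough fluorescence divided by its pre-addition baseline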
Parental YFP cnt: parental YFP-HEK293 iodide quench counter-screen activity; shares compounds with TMEM16A inh; 2,300 tested, under 10 active; ionomycin; YFP ratio F(max-min)/F0 at 10 µM;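 active = yellow fluorescent protein signal ratio exceeding the buffer control mean by over 5 SD of those controls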;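 note: ratio is mean of duplicate wells from kinetic YFP trace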
ClC-1 rat inh: selectivity of TMEM16A inhibitors: inhibition of rat ClC-1 chloride channel; shares compounds with TMEM16A inh; CHO ClC-1-YFP, iodide influx fluorescence quench; iodide control reads 0, buffer control 100; ratio percent, % at 10 µM; 2,300 tested, under 10 active; AID 652236;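 active = duplicate-mean ratio percent above the mean of iodide-only control wells, which defines zero, plus 5 of their SD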;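 note: higher percent means stronger block of ClC-1 iodide influx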
Of the large screens only hits and unclear results are named; the others gave an inactive call (follow-up assays come after a bar, where shown).

NC(=O)CSc1nnc(Cn2c(=O)sc3ccccc32)n1-c1cccc(Cl)c1	TMEM16A inh 25 | TMEM16A reconf inactive | TMEM16A Ca cntr inactive | Parental YFP cnt inactive | ClC-1 rat inh inactive
CNc1nc(SCc2ccccc2Cl)nc2c1CCCC2	TMEM16A inh 100 | TMEM16A reconf 56% | TMEM16A Ca cntr inactive | Parental YFP cnt inactive | ClC-1 rat inh inactive
CNC(=O)c1c(NC(=O)c2ccc(S(=O)(=O)N3CCCc4ccccc43)cc2)sc2c1CCN(C)C2	none (no result: TLR4-MyD88 BLA) | TMEM16A reconf inactive | TMEM16A Ca cntr inactive | Parental YFP cnt inactive | ClC-1 rat inh inactive
CCOC(=O)C1CCN(c2c(NCc3ccc(C(=O)NC4CCCC4)cc3)c(=O)c2=O)CC1	none
CC(=O)c1cccc(NC(=S)NC(=O)c2cccc(Cl)c2)c1	TMEM16A inh 25 | TMEM16A reconf inactive | TMEM16A Ca cntr 28% | Parental YFP cnt inactive | ClC-1 rat inh inactive
O=C(c1ccccc1)c1ccc2ccccc2c1	none (no result: TMEM16A inh, TLR4-MyD88 BLA)
COc1ccc(CCNc2nc(-c3sc(C)nc3C)cs2)cc1OC	TMEM16A inh 100 | TMEM16A reconf 34% | TMEM16A Ca cntr inactive | Parental YFP cnt inactive | ClC-1 rat inh inactive
CN(C)c1ccc(CN(C(=O)COc2ccccc2)C2CCS(=O)(=O)C2)cc1 (configuration not stated)	none
O=C(Nc1cccc(Br)c1)c1cc2ccccc2o1	TMEM16A inh 25 | TMEM16A reconf inactive | TMEM16A Ca cntr inactive | Parental YFP cnt inactive | ClC-1 rat inh inactive
CCCCOCCCNC(=O)c1c(-c2ccccc2)noc1C	TMEM16A inh 25 | TMEM16A reconf inactive | TMEM16A Ca cntr inactive | Parental YFP cnt inactive | ClC-1 rat inh inactive
CCOC(=O)c1c(-c2cccs2)csc1NC(=O)C(C)(C)C	TMEM16A inh 25 | TMEM16A reconf 33% | TMEM16A Ca cntr inactive | Parental YFP cnt inactive | ClC-1 rat inh inactive
O=C(O)[C@H](Cc1ccccc1)N1C(=O)c2ccncc2C1=O	TMEM16A inh 100 | TMEM16A reconf inactive | TMEM16A Ca cntr inactive | Parental YFP cnt inactive | ClC-1 rat inh inactive
CN(C)C(=O)COC(=O)c1ccccc1OCC(=O)Nc1ccc(SC(F)F)cc1	none
CCN(CC)c1ccc2cc(S(=O)(=O)c3ccc(Cl)cc3)c(=O)oc2c1	none | TMEM16A reconf inactive | TMEM16A Ca cntr inactive | Parental YFP cnt inactive | ClC-1 rat inh inactive
O=c1oc(-c2ccccc2)cc2ccccc12	none (no result: TMEM16A inh, TLR4-MyD88 BLA, TLR9-MyD88 block, ANO1 activ)
c1ccc(CN2CCN(c3ncnc4c3[nH]c3ccccc34)CC2)cc1	TMEM16A inh 100, m5-HT2A agonist 24 | TMEM16A reconf 19% | TMEM16A Ca cntr inactive | Parental YFP cnt inactive | ClC-1 rat inh inactive
COc1ccc(Cl)c2c1[nH]c1nc(SCc3ccccn3)nnc12	none
CCc1cc(=S)n2c([nH]c3ccccc32)c1C#N	TMEM16A inh 100 | TMEM16A reconf 26% | TMEM16A Ca cntr inactive | Parental YFP cnt inactive | ClC-1 rat inh inactive
Cc1cc(-c2ccc(C)c(S(=O)(=O)N3CC(=O)Nc4ccccc43)c2)on1	none (no result: TLR4-MyD88 BLA)
